Here are results for 30 compounds from PubChem BioAssay AID1117359 (Southern Research Institute, 2015).

Out of some 1,500 compounds screened, about 460 (31%) were called active.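 The calls were made as follows: active = viability at or below 80% at any tested concentration, marking the compound as toxic; inactive = the rest.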 A selection follows. Entries that show only a call come without a potency. Potency and affinity values are given separately.

The nature of this assay: THP-1 cell cytotoxicity, dose response, cytotoxicity control for Vif-APOBEC3G degradation inhibitor project, THP-1 cells (AID 1117359). The settings on record: THP-1 viability, CellTiter-Glo luminescence, 72 h; series mostly up to 40 µM.
Regarding `CC(C)CN1C(=O)c2ccc(C(=O)Nc3ccc(O)cc3C(=O)O)cc2C1=O`, the result was inactive.

Consider `CS(=O)(=O)c1ccc(Cl)c(NC(=O)COC(=O)COc2ccc3c(c2)CCC3)c1`, for which the call was inactive.

As for `CCOc1ccc(NC(=O)CCS(=O)(=O)c2ccc(Br)cc2)cc1`, the compound was called inactive.

Take `Cc1nccn1CC(=O)N/N=C/c1ccc(O)c(O)c1`: the outcome was inactive.

Consider `Cc1ccsc1C=Nc1ccc(O)cc1`, for which the compound was classed as inactive.

On to `Oc1ccc(N=Cc2sc3ccccc3c2Cl)cc1`, for which the compound was called inactive.

On to `NC(=S)N=Nc1c(O)cc(O)c2[nH]c(=O)ccc12`, for which the compound was classed as inactive.

On to `Cc1n[nH]c(=S)n(NC(=O)/C=C/C(=O)Nn2c(=S)[nH]nc(C)c2=O)c1=O`, for which the compound was called inactive.

For the compound `CCN(CC)C(=O)NCc1c(C)cc(C)cc1C`, the compound was called inactive.

As for `CCOC(=O)C(=O)Cc1cccnn1`, the call was inactive.

As to `CC(=O)c1ccc(S(=O)(=O)Nc2cccc(-n3cnnn3)c2)cc1`, the compound was classed as inactive.

Regarding `CC1CCC(NC(=O)CCS(=O)(=O)c2ccc3c(c2)CCN3C(=O)C2CC2)CC1` (stereo not given), the outcome was inactive.

Regarding `CCc1ccc(-c2nc(SCC(=O)c3c(N)n(C4CC4)c(=O)[nH]c3=O)n[nH]2)cc1`, the call was inactive.

For `COCCn1c(SCC(=O)N2CCC(C)CC2)nc2c([nH]c3ccccc32)c1=O`, the compound was called inactive.

For the compound `O=C(c1ccc2nc(-c3ccco3)c(-c3ccco3)nc2c1)N1CCN(c2ncccn2)CC1`, the outcome was inactive.

For `N#Cc1ccccc1S(=O)(=O)N1CCN(C(=O)CN2CCCC2c2cccs2)CC1` (stereo not given), the compound was classed as inactive.

As to `Cc1ccccc1OCC(=O)OCC(=O)c1ccc(OC(=O)c2ccccc2)cc1`, the outcome was inactive.

Regarding `COc1ccccc1OCC(=O)NCC1CCCN(Cc2cnn(C(C)C)c2)C1` (stereo not given), the compound was called inactive.

As for `Cc1cc(C(=O)NNC(=O)CCC2CCCCC2)c(C)o1`, the outcome was inactive.

As to `CCOc1ccc(N(CC(=O)NCCC2=CCCCC2)S(=O)(=O)c2ccccc2)cc1`, the result was inactive.

`O=C(c1cc(COc2cccc3cccnc23)on1)N1CCC[C@H]1CO`: the result was inactive.

Take `CC(Oc1cccc2cccnc12)C(=O)N/N=C/c1ccc2c(c1)OCO2` (stereo not given): the compound was called inactive.

As to `CC(=O)Nc1ccc(NC(=O)CN(c2cccc(C(C)=O)c2)S(C)(=O)=O)cc1`, the compound was called inactive.

`COc1ccc(-n2c(Cc3cccn3C)nnc2SCC(=O)Nc2ccccc2)cc1`: the outcome was inactive.

Regarding `CCOC(=O)c1cc2c(n(-c3ccccc3)c1=O)CC(C)(C)CC2=O`, the result was inactive.

Consider `Cn1c(N)c(C(=O)CCl)c(=O)n(Cc2ccccc2)c1=O`, for which the result was inactive.

As to `O=C(O)c1cc(-c2ccccc2)on1`, the compound was classed as inactive.

Consider `CN1CCN(C(CNC(=O)c2ccc(Br)o2)c2ccc(F)cc2)CC1` (stereo not given), for which the result was inactive.

As for `CC(NC(=O)CSc1nnc2n1CCCCC2)c1ccccc1Cl` (stereo not given), the compound was called inactive.

Take `COc1cc(CN2CCNC(=O)C2CC(=O)N(Cc2nccn2C)C(C)C)cc(OC)c1` (stereo not given): the compound was called inactive.
